Bioassay records (PubChem)
ALDH1A1 inh: inhibitors of human aldehyde dehydrogenase 1A1; Potency, µM (highest dose often 75.3 µM), without a hit: at the highest dose activity, negative = inhibition, usual class: inhibitors; 220,000 compounds, 7.3% hits; Purified ALDH1A1, NADH fluorescence, propionaldehyde substrate; P00352;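 also: plate controls were no enzyme wells and a reference inhibitor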
Target sequence (P00352 whole entry, looked up): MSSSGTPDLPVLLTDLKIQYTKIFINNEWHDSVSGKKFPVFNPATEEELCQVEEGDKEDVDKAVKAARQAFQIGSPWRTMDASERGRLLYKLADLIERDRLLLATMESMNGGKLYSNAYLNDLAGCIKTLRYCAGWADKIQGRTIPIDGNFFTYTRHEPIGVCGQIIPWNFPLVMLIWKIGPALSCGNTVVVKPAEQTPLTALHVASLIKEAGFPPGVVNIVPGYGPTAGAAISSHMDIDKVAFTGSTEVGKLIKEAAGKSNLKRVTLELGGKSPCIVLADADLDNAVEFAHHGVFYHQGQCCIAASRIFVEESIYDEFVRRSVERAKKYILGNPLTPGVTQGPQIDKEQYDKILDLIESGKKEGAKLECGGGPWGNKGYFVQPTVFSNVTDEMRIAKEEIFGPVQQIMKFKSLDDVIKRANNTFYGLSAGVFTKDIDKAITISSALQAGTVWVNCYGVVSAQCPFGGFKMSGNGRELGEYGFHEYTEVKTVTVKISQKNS
Lamin A splicing: modulators of lamin A splicing. AID 1487. HeLa LMNA splicing GFP/RFP minigene ratio, 48 h. 200,000 compounds, 0.01% hits. Potency, µM (doses to about 46.1 µM), for the others: at the top dose ratio change, negative = inhibition, hits mostly inhibitors; active = well fitted inhibition curve with a large enough effect in the signal ratio, with a control signal flat, not every such curve was filed as active; inconclusive = small, poorly fitted or top-dose-only effect, or effect the other way, or a change in a side signal; the % refers to the signal ratio; also: % is scaled to controls: 0 for no effect and ±100 for the full control effect
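S3 HeLa stable clones carrying a lamin A-EGFP splicing minigene plus DsRed2 were seeded at 600 cells/well in Opti-MEM with 2% FBS, pin-dosed and incubated 48 h at 37°C. Acumen cytometry (488 nm) gave the GFP/RFP total-intensity ratio.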
HTT ATP protect: protects HTT-Q103 PC12 cells, measured by ATP. PC12 HTT-Q103 induced, cytoprotection, ATP luminescence, 40 h. Potency, µM (highest dose often 56.4 µM), for inactives: cytoprotection (ATP increase), most hits filed as activators. 230,000 compounds, 0.14% hits. AID 1471; active = well fitted curve in the direction sought with a large enough effect; inconclusive = small, poorly fitted or top-dose-only effect, or another doubt; inactive = no such curve, though single readings can be large; an effect the other way counts as inactive or inconclusive; also: % of control where 0% means no effect; nearly all actives have a fitted effect of over 45% in size
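Stable PC12 Q103-GFP cells in serum-supplemented, phenol red-free DMEM; induction by tebufenozide at 100 nM final; compound dose series; cell viability quantified luminescently from ATP.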
HPGD block: HPGD (human) dehydrogenase inhibition; P15428; purified HPGD, NADH fluorescence kinetic, PGE2 substrate; Potency, µM, inactives show at the top dose activity change, negative = inhibition, actives largely listed as inhibitors; 150,000 compounds, 4.3% hits; AID 894; also: % is scaled to controls: 0 for no effect and ±100 for the full control effect
Target sequence (P15428 whole entry, looked up): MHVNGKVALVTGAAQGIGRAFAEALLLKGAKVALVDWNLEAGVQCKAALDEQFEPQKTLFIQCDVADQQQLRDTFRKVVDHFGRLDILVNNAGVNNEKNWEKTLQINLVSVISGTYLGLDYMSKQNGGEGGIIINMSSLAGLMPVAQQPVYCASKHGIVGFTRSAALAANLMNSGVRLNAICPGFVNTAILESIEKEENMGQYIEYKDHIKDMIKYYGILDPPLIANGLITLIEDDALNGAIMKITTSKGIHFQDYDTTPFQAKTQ
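NADH formation kinetics: reaction with 30 uM PGE2 and 1 mM NAD+ (final), 20 nM enzyme, Tris-HCl pH 8 with Tween 20, after 15 min compound preincubation at room temperature. Fluorescence change, last versus first of five reads.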
HttQ103 aggreg: reduces HttQ103-GFP aggregates in PC12 cells. PC12 HttQ103-GFP aggregates, Acumen cytometry, 40 h. AID 1688. 220,000 compounds, 1.1% hits. Potency, µM (doses to about 46.1 µM), inactives show at the highest dose activity change, negative = inhibition, actives largely listed as inhibitors; active = well fitted curve in the direction sought with a large enough effect; inconclusive = small, poorly fitted or top-dose-only effect, or another doubt; inactive = no such curve, though single readings can be large; an effect the other way counts as inactive or inconclusive; also: % is scaled to controls: 0 for no effect and ±100 for the full control effect; nearly all actives have a fitted effect of over 60% in size
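Compounds (qHTS titration) were added to PC12 cells expressing an ecdysone-driven HTT exon 1 Q103–GFP fusion after induction with 100 nM tebufenozide. Aggregate formation was measured as GFP objects in cell lysates.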
Starred values were filed as active, the others as inactive; ? = inconclusive; / = no result shown; ! = not confirmed by another sample; [ ] = another dose, or the depositor's remark. Hits are enriched below; roughly 8.8% of the tested compounds scored in any of these assays. Unless noted, calls follow the shape of the dose curve; as a rule, active = well fitted inhibition curve with a large enough effect (not every such curve was filed as active); inconclusive = small, poorly fitted or top-dose-only effect, or another doubt; inactive = no such curve, though single readings can be large or run the other way. Potency is read from the fitted curve at half-maximal effect.

SMILES | ALDH1A1 inh | Lamin A splicing | HTT ATP protect | HPGD block | HttQ103 aggreg
CC(=O)c1c(N2CCN(C)CC2)[nH]c(-c2ccccc2)nc1=S | ? | -2% | -8% | -10% | -2%
CC(C)c1ccc(C2NC(=S)NC3=C2C(=O)CCC3)cc1 (stereo unspecified) | 4µM* | ? | 2%[10 µM] | -2% | 10%
CN1/C(=C\C(=O)COC(=O)Cn2nnc(-c3ccccc3)n2)C(C)(C)c2ccccc21 | -14% | -2% | -8% | ? | 11µM*
CCCCSc1nnc2[nH]c(=O)cc(N)n12 | ? | 5% | -8% | 16µM* | 12%
COc1ccc(Cl)cc1C(=O)NCc1nnnn1-c1ccccc1 | / | -4%[46 µM] | / | / | /
Oc1cc2c(cc1O)C1c3ccc(O)c(O)c3OCC1(O)C2 (stereo unspecified) | 11µM*! | / | -344% | 1.1µM* | 10%[9.22 µM]
COc1ccccc1C(=O)NC(=S)NNC(=O)c1sc2ccccc2c1Cl | -5% | -6% | ? | 32µM* | -26%
CN1CCN(c2nc3ccccn3c(=O)c2/C=C(\C#N)S(=O)(=O)c2ccccc2)CC1 | / | / | -9%[10 µM] | / | -16%[9.22 µM]
CCCn1c2c(c(O)c(C(=O)NCCCN(CC)CC)c1=O)CCCC2 | 28µM* | -19% | 12%[10 µM] | -13% | 2%
COC(=O)c1ccc(CSc2nnc(Nc3ccccc3OC)s2)o1 | 25µM* | ? | -21% | -21% | -5%
N#CC1=C(Nc2ccccc2)SC=C(c2ccc(Cl)c(Cl)c2)N=C1N1CCOCC1 | ? | 13%[0.0737 µM] | 7% | -7% | 15%
O=C(O)c1ccc(-n2nnnc2SCc2ccccc2)cc1 | 2% | 3% | -16% | 20µM* | 10%
CCOC(=O)C1=C(c2ccccc2)NC(=S)NC1C (stereo unspecified) | 2µM* | 7% | ? | -8% | 5%
C=C1C2(C(=O)NCc3ccco3)CCC(C2)C1(C)C (stereo unspecified) | -6% | -7% | 5%[10 µM] | 25µM* | -12%
Cc1ccc(N=Cc2cc(C)n(C3CCCC3)c2C)cc1 | 8.9µM* | 7% | -12% | -19% | -12%
CC1(C)CC(=O)c2c(nn(-c3ccccc3)c2-c2ccncc2)C1 | 14µM* | -9% | ? | -11% | -30%
O=C(CCN1CCN(c2ccccc2)CC1)N/N=C/c1ccccc1O | 1% | ? | -131% | / | 13µM*
O=C1CN(C(=O)c2ccccc2)c2ccccc2N1 | 0% | 3% | -4% | -17% | ?
CC(C)Cn1c(Cc2ccccc2)n[nH]c1=S | 16µM* | 5% | 0% | -24% | 5%
N#C/C(=C\c1ccc(O)c(O)c1)C(=O)c1ccc(O)c(O)c1 | ? | ? | -3%[1.9 µM] | 7.9µM* | /
CNc1ncnc2c1ncn2[C@H]1C[C@H](O)[C@@H](CO)O1 | 8% | / | -7% | / | /
Cc1cccc(N=C2NN=C(c3ccccc3F)CS2)c1C | -2% | -6%[46 µM] | -23% | / | -13%
CCOc1ccc(NC(=S)N(Cc2ccc(N(C)C)cc2)Cc2ccco2)cc1 | 8.9µM* | -23% | -82% | -14% | -21%
O=C(O)CC1=C(O)C(=O)N(c2ccccc2)C1c1ccccc1 (stereo unspecified) | 6.3µM* | 8% | 16%[1.9 µM] | -16% | 14%
COc1ccc2ncc(OC(C)=O)cc2c1 | ? | -3% | 0%[10 µM] | ? | 7%
SMILES | ALDH1A1 inh | Lamin A splicing | HTT ATP protect | HPGD block | HttQ103 aggreg
COc1ccc(CCN2C(=S)N(C)C(=O)C2CC(=O)Nc2ccc(F)cc2)cc1 (stereo unspecified) | 1.3µM* | ? | 28%[10 µM] | / | 8%[9.22 µM]
CC[C@H](C)[C@@H](NC(=O)O[C@@H]1Cc2cc(OC)ccc2O[C@H]1c1cccc(OC)c1)C(=O)OC | 4% | / | -30% | -2% | /
COc1ccc(-c2cnnc(N/N=C/c3ccc(O)c(O)c3)n2)cc1 | -11% | ? | -59%[10 µM] | -19% | 11µM*
O=C(NC(=S)Nc1ccc(CN2CCOCC2)cc1)c1ccc2c(c1)OCCO2 | / | / | 26%[10 µM] | / | 15%[9.22 µM]
C/C=C(\C)CN1CCN(c2cccc(C)c2C)CC1 | 1% | 0% | -4% | ? | 18%
CC1=NN(c2ccc([N+](=O)[O-])cc2)C(=O)/C1=C\N(C)C | ? | -12% | -3%[10 µM] | -9% | -16%
COc1cc(O)c2c(=O)cc(-c3ccc(OC)c(-c4c(O)cc(O)c5c(=O)cc(-c6ccc(O)cc6)oc45)c3)oc2c1 | 5% | / | -92% | ? | /
O=C(Cn1c(=S)[nH]c2ccccc21)c1ccccc1 | -10% | ? | 4%[10 µM] | -8% | -13%
Cc1ccc(S(=O)(=O)N(CC(=O)O)c2cccc(Cl)c2)cc1 | 10% | / | / | -9% | /
Cn1cnc(S(=O)(=O)N2CCC(C(=O)Nc3ccc(F)cc3F)CC2)c1 | / | -4%[46 µM] | / | / | /
O=C(CNc1cc(S(=O)(=O)N2CCOCC2)ccc1N1CCCC1)N1CCc2ccccc21 | 25µM* | / | -25% | / | 1%
CS(=O)(=O)N1N=C(c2cccs2)CC1c1ccco1 (stereo unspecified) | 20µM* | / | -1%[10 µM] | / | 0%[9.22 µM]
COc1cccc(S(=O)(=O)Nc2ccc(C(=O)Nc3ccncc3)cc2)c1 | -6% | ? | 4%[10 µM] | -11% | -11%
Cc1cc(Nc2cccc([N+](=O)[O-])c2)n2c(nc3ccccc32)c1C#N | 6% | ? | -2%[10 µM] | -7% | 2.8µM*
N#Cc1ccccc1-c1cncnc1NCc1cccnc1 | 28µM* | -8% | -28% | ? | /
CC(=O)Nc1sc2c(c1CN1CCCC1)CCCC2 | / | / | 12%[10 µM] | / | 6%[9.22 µM]
CCOC(=O)C1CCN(S(=O)(=O)c2cc3c4c(c2)CC(=O)N4CCC3)CC1 | / | 0%[46 µM] | / | / | /
CCOC(=O)c1c(NC=O)sc2c1CCC2 | -10% | 7% | 19% | -6% | 4%
Cc1ccc(-n2c(=O)c3c(c4cc(C)ccc4n3C)n(CC(=O)NCCC3=CCCCC3)c2=O)cc1 | / | -1%[46 µM] | / | / | /
O=C(NC(=S)NNC(=O)c1cnccn1)c1ccc(F)cc1 | 28µM* | / | -142% | / | -15%
O=C(Nc1nc2c(s1)CCCC2)Oc1ccccc1 | -13% | 4% | 8% | -13% | -2%
CCCCOc1ccc(Cc2n[nH]c(=S)n2N)cc1 | 10% | ? | -9%[10 µM] | 2.5µM* | -2%
O=C(Nc1ccc2c(c1)OCCO2)c1ccc(Br)c(S(=O)(=O)N2CCOCC2)c1 | ? | ? | -3%[10 µM] | / | -17%
O=C(CSc1nnc(C2CC2)n1Cc1ccccc1)c1ccc(S(=O)(=O)N2CCOCC2)cc1 | 11µM* | 1% | 19%[10 µM] | -22% | -13%
COc1ccc(NC(=O)c2oc3ccc(S(=O)(=O)N4CCC5(CC4)OCCO5)cc3c2C)cc1Cl | / | -13%[46 µM] | / | / | /
C=CCn1c(SCC)nc2sc3c(c2c1=O)CCc1ccccc1-3 | 14% | 14% | -6% | -5% | 4%
